# Source: PubChem
# JMJD2A Tudor inh = inhibitors of human JMJD2A Tudor domain; O75164; AlphaScreen JMJD2A-Tudor / H3K4me3 peptide binding; Potency, µM (titrated, usually from 114 µM), for the others: at the top dose activity change, negative = inhibition, actives largely listed as inhibitors; 4.4% of 390,000 active; note: % is set by controls: 0 for no effect and ±100 for the full control effect; nearly all actives have a fitted effect of over 50% in size
# Sfp inh = blocks B. subtilis Sfp PPTase activity; Biochemical Sfp PPTase activity, qHTS; Potency, µM, without a hit: largest response in the series, negative = inhibition, most hits filed as inhibitors; 3.5% of 310,000 active;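 note: the enzyme is Sfp with the accession as filed and its product quenches rhodamine fluorescence; 0% = enzyme reaction without inhibitor and -100% = no enzyme wells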
#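 Sfp 15 nM + cpd, 15 min RT; start w/ rhodamine-CoA 5 uM, BHQ-2-YbbR 12.5 uM (final); 50 mM Hepes pH 7.6, 10 mM MgCl2, 0.01% NP-40, 0.01% BSA; read 525/598 nm at 0 and 30 min.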
# HP1b chromo inh = HP1-beta chromodomain-methylated histone interaction inhibition | Potency, µM (series often up to 114 µM), without a hit: at the top dose activity change, negative = inhibition, actives largely listed as inhibitors | 0.56% of 390,000 active | AlphaScreen HP1-beta / biotin-H3K9me3 peptide binding; note: nearly all actives have a fitted effect of over 70% in size
#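 AlphaScreen: HP1-beta (50 nM) preformed 30 min with biotin-H3(1-18)K9me3 peptide (50 nM) in PBS pH 7.4, 0.01% Tween-20. Compound added for 30 min at RT, then streptavidin donor/nickel chelate acceptor beads (10 ug/mL) for 30 min.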
# BAZ2B inh = blocks human BAZ2B; 4.4% of 360,000 active; AID 504333; Q9UIF8; AlphaScreen BAZ2B-H3K14Ac peptide displacement; Potency, µM (doses to about 114 µM), for inactives: at the top dose activity change, negative = inhibition, usual class: inhibitors; note: % is set by controls: 0 for no effect and ±100 for the full control effect; nearly all actives have a fitted effect of over 60% in size
#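 AlphaScreen displacement of biotin-H3(5-23)K14Ac peptide (50 nM final) from BAZ2B (50 nM final) in PBS pH 7.4, 0.01% Tween-20; complex preformed 30 min RT, then compounds (top 110 uM) 30 min RT, beads 20 min dark.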
# L3MBTL1 inh = L3MBTL1 (human) inhibition; Q9Y468; AlphaScreen L3MBTL1–H3K9me1 peptide binding; Potency, µM (top dose mostly 57.1 µM), for inactives: top-dose activity, negative = inhibition, hits mostly inhibitors; 0.66% of 230,000 active; note: % is set by controls: 0 for no effect and ±100 for the full control effect; nearly all actives have a fitted effect of over 60% in size
# Target sequence (Q9Y468 whole entry, looked up): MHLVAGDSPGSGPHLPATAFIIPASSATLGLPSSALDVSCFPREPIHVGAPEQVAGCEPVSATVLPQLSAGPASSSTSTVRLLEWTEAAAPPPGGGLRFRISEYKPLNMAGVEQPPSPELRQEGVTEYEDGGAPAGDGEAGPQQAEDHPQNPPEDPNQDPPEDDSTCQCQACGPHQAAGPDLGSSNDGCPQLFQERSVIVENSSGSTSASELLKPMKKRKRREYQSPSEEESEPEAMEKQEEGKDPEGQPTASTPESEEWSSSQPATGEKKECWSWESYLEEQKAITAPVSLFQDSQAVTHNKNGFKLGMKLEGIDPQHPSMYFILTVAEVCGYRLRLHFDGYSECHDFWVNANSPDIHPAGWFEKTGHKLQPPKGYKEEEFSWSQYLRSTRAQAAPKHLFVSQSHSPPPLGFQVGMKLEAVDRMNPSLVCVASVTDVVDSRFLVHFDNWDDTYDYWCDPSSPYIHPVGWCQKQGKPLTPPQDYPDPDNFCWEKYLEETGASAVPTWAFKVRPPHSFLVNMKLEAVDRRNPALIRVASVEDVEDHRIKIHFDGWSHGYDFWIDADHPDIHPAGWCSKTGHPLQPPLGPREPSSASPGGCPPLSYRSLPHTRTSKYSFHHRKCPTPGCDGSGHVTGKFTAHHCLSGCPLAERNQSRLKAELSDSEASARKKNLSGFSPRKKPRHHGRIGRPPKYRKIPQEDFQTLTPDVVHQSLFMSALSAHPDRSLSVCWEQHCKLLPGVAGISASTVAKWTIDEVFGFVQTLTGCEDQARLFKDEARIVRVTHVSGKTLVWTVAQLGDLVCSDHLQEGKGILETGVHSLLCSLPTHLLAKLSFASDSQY
#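 L3MBTL1 50 nM + b-AHA-H3(1-15)K9me1 75 nM, 30 min RT; compound added, 30 min RT; streptavidin donor/Ni-chelate acceptor beads 10 ug/mL each final, 30 min RT dark; AlphaScreen read.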
# G9a block = blocks human histone lysine methyltransferase G9a. Q96KQ7. G9a H3K9 monomethylation, AlphaScreen, 2 h. Potency, µM (highest dose often 102 µM), for inactives: at the highest dose activity, negative = inhibition, usual class: inhibitors. 8.8% of 350,000 active. AID 504332; note: % is set by controls: 0 for no effect and ±100 for the full control effect; nearly all actives have a fitted effect of over 75% in size
#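 Step 1: enzyme (final 20 nM) with compound, 15 min RT. Step 2: substrate peptide 500 nM and SAM 20 uM, 2 h RT. Step 3: anti-H3K9me1 antibody and AlphaScreen beads, 10 min, then plate read.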
# * hit, by the source's call; ? = inconclusive; · = no result given; [ ] = another dose, or the depositor's remark. In the library only some 12% were active in any assay of this set; here they are far more common. Calls come from the whole dose curve; as a rule, active = well fitted curve in the direction sought with a large enough effect; inconclusive = small, poorly fitted or top-dose-only effect, or another doubt; inactive = no such curve, though single readings can be large; an effect the other way counts as inactive or inconclusive. Potency is the fitted concentration of half-maximal effect.
SMILES,JMJD2A Tudor inh,Sfp inh,HP1b chromo inh,BAZ2B inh,L3MBTL1 inh,G9a block
CN(C(=S)NC(=O)Cc1ccccc1)c1ccccc1,-5.9%[57.1 µM],17.8µM*,20.7%,-9.7%,9.2%,·
CCOC(=O)c1ccc(NC(=O)c2ccc(=O)n(Cc3cccc(C)c3)c2)cc1,-16.5%,·,17.7%[57 µM],2.9%,·,7.0%[59 µM]
O=C(NNC(=O)c1csc(-c2cccnc2)n1)c1ccccc1,2.1%,89.1µM*,36.7%,-6.7%,·,·
O=C(NC1CCCCCC1)C(=S)NC1CCCCC1,-28.1%,20µM*,32.0%,17.2%,-17.3%,35.5µM*
C#C[C@@]1(O)CC[C@@H]2[C@H]3CCC4=C/C(=N\O)CC[C@H]4[C@@H]3CC[C@]21CC,·,-9.2%,·,·,·,-3.9%[12.7 µM]
Cc1ccccc1NS(=O)(=O)c1ccc2[nH]cc(C(=O)N(C)Cc3ccco3)c(=O)c2c1,?,-96.6%,-28.7%,56.2µM*,?,·
Cc1ccc(C(=O)Oc2cc(-c3ccc4c(c3)OCO4)cc(=O)c3c(C)oc(C)c23)cc1,?,·,8.2%,?,·,?
Cc1ccc(Cn2c(=N)n(CC(=O)c3ccc([N+](=O)[O-])cc3)c3ccccc32)cc1,-30.2%,35.5µM*,7.4%,-23.1%,10.4%,50.1µM*
O=C1CC(c2ccco2)CC(O)=C1C=NCCO (stereo not drawn),-4.1%,?,33.3%,11.8%,-17.8%,79.4µM*
Nc1ccc2c(c1Cl)C(=O)c1ccc(N)c(Cl)c1C2=O,56.2µM*,-11.2%,15.5%,56.2µM*,?,25.1µM*
Cc1ccccc1C(=O)c1cccn1CC(=O)NCC1CCCO1 (stereo not drawn),-15.9%,12.8%,23.6%,7.9%,-4.1%,44.7µM*
Cc1ccc(N(C(C)C(=O)Nc2ccccc2C(=O)N2CCOCC2)S(C)(=O)=O)cc1C (stereo not drawn),-6.0%,6.7%,12.1%,9.7%,5.1%,-6.0%[12.7 µM]
C=CCNCCCCOc1ccc(Br)cc1C,2.51µM*,?,?,79.4µM*,6.2%,2.51µM*
Cc1cc(O)c(C=O)c2c1C(=O)Oc1c(C)c(O)c3c(c1O2)C(O)OC3=O (stereo not drawn),·,-67.0%,·,·,·,?
CC(C)=CCC/C(C)=C/CO/N=C1/C[C@@H](O)[C@@H](O)[C@@H]2[C@@H]3C(=O)N(C4CCCCC4)C(=O)[C@H]3CC[C@H]12,·,-6.3%,·,·,·,·
O=C(NCCc1ccccc1)c1cc(Sc2cccc(Cl)c2)nc2ccccc12,5.5%,·,41.4%,15.8%,·,20.6%[59 µM]
COc1ccc(OC)c(-c2csc(NC(=O)Cc3ccc(F)cc3)n2)c1,?,21.5%,-14.3%,-38.8%,·,-15.8%
Cn1nnc(NC(=S)NC(=O)c2ccc(-c3ccc(Br)cc3)o2)n1,-3.9%,-15.3%,-7.2%,-12.8%,-0.6%,?
C/C(CC(=O)Nc1ccc(N(C)C)cc1)=N\NC(=O)c1ccc(Cl)cc1,?,-12.1%,3.4%,7.0%,·,33.6%
COc1ccc(CNc2cc(-c3ccccc3OC)ncn2)c(OC)c1,·,89.1µM*,·,·,·,-4.9%[0.501 µM]
CC(C)COc1ccc(C(=O)Nc2ccc(S(=O)(=O)Nc3ncccn3)cc2)cc1,-15.0%,·,25.4%,0.1%,·,-3.4%[59 µM]
CCNc1oc(COc2cccc(C)c2)nc1C#N,-19.9%,5.8%,8.9%,-10.9%,-9.8%,-5.4%
CCc1ccc(Nc2n[n+](C)c(-c3ccncc3)s2)cc1,56.2µM*,79.4µM*,-15.5%,56.2µM*,-7.8%,·
CC(=O)Nc1c(C)nn(-c2ccccc2)c1N1CCC(C(=O)Nc2ccccc2C(F)(F)F)CC1,-4.5%,·,25.1%[57 µM],9.7%,·,32.5%[59 µM]
Oc1c(C(Nc2ccccn2)c2ccccc2F)ccc2cccnc12 (stereo not drawn),14.1µM*,·,12.3%,20µM*,·,?
SMILES,JMJD2A Tudor inh,Sfp inh,HP1b chromo inh,BAZ2B inh,L3MBTL1 inh,G9a block
CC(C)Oc1ccccc1C1CC(=O)Nc2cc3c(cc21)OCCO3 (stereo not drawn),?,1.1%,-11.3%,50.1µM*,-0.1%,-8.8%[59 µM]
CN(C)c1ccc(NC(=O)CC(NCc2ccccn2)C(=O)O)cc1 (stereo not drawn),17.8µM*,-13.0%,30.3%,5.62µM*,12.6µM*,13.3%[59 µM]
CCN1C(=O)C(NC(C)=O)c2cc(Br)ccc21 (stereo not drawn),-4.9%,0.9%,31.7%,3.1%,1.2%,-22.0%[59 µM]
COc1ccc(OCCN2CCOCC2)cc1,50.1µM*,-7.0%,?,?,·,31.6µM*
CC(C)CC(=O)N1CCN(Cc2ccc(Cl)cc2)CC1,10µM*,-20.2%,?,?,1.3%,·
COc1cc(NC(=O)C2=CC(c3ccc(F)cc3)=NS(=O)(=O)N2C)cc(OC)c1OC,0.7%,·,49.5%,2.5%,·,-36.1%[59 µM]
COc1c(C)cccc1C(=O)Nc1ccc(Cl)c(-c2nc3cc(C)ccc3o2)c1,-2.6%,·,64.4%,-3.9%,·,46.7%[59 µM]
Cn1c(=O)[nH]c(=O)c2c1nc(NN)n2CCOc1ccccc1,?,25.1µM*,9.4%,-35.0%,·,11.2µM*
O=c1onc(-c2ccccc2Cl)n1-c1ccccc1Cl,5.2%,·,20.4%,·,·,·
CC1Cc2ccccc2N1C(=O)c1ccc(N2CCCC2)c([N+](=O)[O-])c1 (stereo not drawn),44.7µM*,-9.9%,-14.9%,25.1µM*,?,?
COc1ccc(CNC(=O)CCc2c(C)nn(-c3ccc(N4CCCC4)nn3)c2C)c(OC)c1,-15.0%,·,29.2%,-35.6%,·,7.5%[59 µM]
CC(C)[C@H](N)c1cn([C@@H](CO)C(=O)N2CCNCC2)nn1,-30.8%,·,15.2%,?,-12.4%,26.9%[2.33 µM]
CCCC(=O)NC(NC(=S)Nc1ccc(S(N)(=O)=O)cc1)C(Cl)(Cl)Cl (stereo not drawn),-15.0%,-2.7%,4.6%,2.0%,-3.2%,44.7µM*
Cc1cc2n(n1)SC(Nc1ccccc1)N2 (stereo not drawn),7.94µM*,-21.6%,?,-33.4%,1.1%,1.78µM*
Cc1[nH][nH]c(=O)c1C(c1ccc(Br)cc1)c1c(C)[nH][nH]c1=O,-15.8%,3.4%,29.5%,-6.0%,-2.3%,-9.3%
O=C(C=Cc1ccco1)N1CCOCC1,-10.3%,·,9.2%[57 µM],·,·,·
CC(OC(=O)c1cnccn1)C(=O)c1ccccc1 (stereo not drawn),-5.5%,·,17.9%,7.4%,2.1%,-0.9%
Oc1c(Cl)cc(Cl)cc1/C=N/c1nccs1,-17.8%,50.1µM*,15.8%,-1.5%,·,8.91µM*
Cc1ccc(NC(=O)COC(=O)/C=C/c2cccc(Cl)c2)cc1S(=O)(=O)N1CCOCC1,-21.8%,17.0%,19.1%,7.1%,0.1%,39.8µM*
C=CCOc1cccc(C2C(C(=O)c3ccco3)=C(O)C(=O)N2Cc2ccncc2)c1 (stereo not drawn),-5.6%,-24.3%,53.3%,-28.1%,-6.3%,?
CCc1cccc(OCCOCCN2CCCC2)c1,10µM*,-4.4%,?,79.4µM*,·,10µM*
